# Assay outcomes (PubChem BioAssay)
# MITF inh – blocks MITF activity | TRPM1 promoter luciferase, luminescence, 24 h | inhibition, % (no concentration beside the values) | 0.28% of 37,000 active; in the data active = inhibition above about 85%; inconclusive = no clear call, values can overlap the other calls; inactive = below about 68%;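 note: human melanocyte line stably carrying TRPM1 promoter luciferase reporter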
# Shh pathway inh – blocks Sonic Hedgehog signaling | inhibition, % (concentration not given with the values) | 2.1% of 22,000 active | Shh-LIGHT2 Gli-luciferase reporter, 30 h | AID 2313;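 active = mean inhibition across valid replicates above about 65%, limit read from the data; inconclusive = mean under the limit, yet half or more replicates past it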;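 note: pathway switched on by Shh-conditioned medium diluted 1 in 25 in low serum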
# YB-1 expression – YB-1 expression inhibition | 0.37% of 30,000 active | delta delta Cp (YB-1 minus CDIP) (no concentration beside the values) | U2OS, qRT-PCR YB-1 vs CDIP delta delta Cp, 16 h; active compounds read high; zero = DMSO, each unit about twofold | AID 434959;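 active = delta delta Cp rounded down to an integer at or above 3, about 3 SD of DMSO wells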;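 note: higher means less YB-1 transcript or more CDIP transcript relative to DMSO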
# Active calls of the source: *; ? = inconclusive; . = no result shown. This is one part of a sample in which hits are shown more often than they occur.
SMILES,MITF inh,Shh pathway inh,YB-1 expression
CCC(C)[C@H]1C(=O)O[C@H](C(C)C)C(=O)N(C)[C@@H](C(C)C)C(=O)O[C@H](C(C)C)C(=O)N(C)[C@@H](C(C)C)C(=O)O[C@H](CC(C)C)C(=O)N1C (stereo not given in full),78,106*,0.71
CCC(C)C1NC(=O)C(CCC(=O)O)N(C)C(=O)C(C(C)C)N(C)C(=O)CNC(=O)C2CCCN2C(=O)C(Cc2ccccc2)NC(=O)C(C(C)CC)OC(=O)C(CCC(=O)O)N(C)C(=O)C(C(C)C)NC(=O)C2CCCCN2C1=O (stereo not given),59,100*,0.22
CCOC(=O)C(C)Oc1ccc2c(-c3ccccc3)cc(=O)oc2c1 (stereo not given),-11,5,-0.007
C=CCN(CC=C)C(=O)Cc1ccccc1OC,0,-6,0.063
CS(=NC(=O)Nc1ccc(Cl)cc1)c1sc(Cl)c2c1C(=O)CCC2 (stereo not given),3,53,-0.17
O=C(O)CCC(=O)Nc1ccc2c(c1)C(=O)NC2=O,7,.,.
Cc1nc2c([nH]1)C(c1ccc(C(C)C)cc1)C(C#N)=C(N)O2 (stereo not given),14,-9,-0.0049
O=C(NC(=S)N(Cc1cccnc1)Cc1ccccc1Cl)c1ccccc1,15,1,-0.05
O=c1oc(-c2cccnc2)nc2sc3c(c12)CCCCC3,-34,-43,-0.039
CN(C)c1ccc(C(=C2C=CC(=[N+](C)C)C=C2)c2ccc(N(C)C)cc2)cc1,109*,97*,-0.27
Cc1cc(C)c2c(=O)[nH]c(SCC(=O)c3cccs3)nc2n1,3,.,.
CCc1ccc(N=Cc2c(O)n(-c3ccccc3)c(=O)c3ccccc23)cc1,-16,-6,-0.49
N#Cc1c(C(F)(F)F)cc(-c2cccs2)nc1S/C=C/C(=O)c1ccccc1,5,-26,0.25
CC1=CC(C)(C)N(S(=O)(=O)c2ccc(C)cc2)c2ccccc21,59,68*,-0.28
NNC(=O)Cn1nnc(N2CCCC2)n1,-7,.,0.8
Cc1ccc(C(=O)Cn2c(C)csc2=Nc2ccccc2)cc1,-9,.,-0.43
COC(=O)/C=C/S(=O)(=O)c1ccc(NC(C)=O)cc1,21,94*,-0.39
C[C@H]1CN([C@@H](C)CO)C(=O)c2cc(NC(=O)CCCN(C)C)ccc2O[C@@H]1CN(C)CC1CCCCC1,-11,.,-0.068
Cc1oc2c(c1C(=O)N1CCC(C)CC1)C(=O)c1ccccc1C2=O,85*,59,0.42
CC(C)C1=CCC(C)/C(=C\c2ccc(Cl)cc2)C1=O (stereo not given),-27,.,-0.5
COc1ccc(CN(C)C[C@@H]2Oc3ccc(NC(=O)NC4CCCCC4)cc3CC(=O)N([C@@H](C)CO)C[C@@H]2C)cc1,5,7,-0.34
C[C@@H]1CN([C@H](C)CO)C(=O)Cc2cc(NS(C)(=O)=O)ccc2O[C@H]1CN(C)CC1CC1,-10,75*,-0.083
O=C(CSC1=NC(=O)C(c2ccccc2)C(=O)N1)NC1CCCCC1 (stereo not given),-2,7,-0.34
Cc1ccccc1NC(=O)c1ccccc1NC(=O)c1ccccc1,12,-33,0.1
COc1ccc(-c2cc(-c3cccs3)nc(SC(C(=O)O)c3ccccc3)c2C#N)cc1 (stereo not given),30,.,.
SMILES,MITF inh,Shh pathway inh,YB-1 expression
O=C(CSc1ccc(Cl)cc1)Nc1cscc1S(=O)(=O)c1ccc(Cl)cc1,25,.,-0.16
O=C(NCC[C@@H](CNC(=O)c1cccc(O)c1O)NC(=O)c1cccc(O)c1O)c1cccc(O)c1O,17,24,0.27
Clc1ccc(Sc2cn[nH]c2-c2ccc3c(c2)OCCO3)cc1,4,79*,-0.038
Cc1cc(C)c(NC(=O)CSc2nc(-c3ccccc3)c(-c3ccccc3)[nH]2)c(C)c1,92*,.,.
CC1=C(C#N)C(c2cc(F)ccc2F)C(C(=O)OCc2ccccc2)=C(N)O1 (stereo not given),22,-45,-0.11
C[C@@H]1CN([C@H](C)CO)C(=O)c2cc(NC(=O)C3CC3)ccc2O[C@@H]1CN(C)C(=O)Nc1ccc(C(F)(F)F)cc1,-5,11,0.26
CO[C@H]1O[C@H](CO)[C@@H](OC(=O)Nc2ccc3c(c2)OCO3)[C@@H]2OC(=O)[C@H](Cc3ccccc3)C/C=C/C[C@@H](Cc3ccccc3)C(=O)O[C@@H]12,.,.,-0.086
N#C/C(=C\Nc1cccc(Cl)c1)S(=O)(=O)c1ccc(Cl)cc1,31,?,-0.35
C[C@@H]1CCCCO[C@H](CN(C)Cc2ccccc2)[C@@H](C)CN([C@H](C)CO)C(=O)c2cc(NC(=O)Nc3ccc(F)cc3)ccc2O1,3,67*,0.56
CC1CN(c2nc3ccccc3nc2SCC(=O)Nc2ccccc2)CC(C)O1 (stereo not given),-12,-36,-1.1
OC(CN1CCN(c2cccc(Cl)c2)CC1)C(c1ccccc1)c1ccccc1 (stereo not given),9,95*,0.00026
C[C@@H]1CN([C@@H](C)CO)C(=O)Cc2cc(NS(C)(=O)=O)ccc2O[C@@H]1CN(C)CC1CCCCC1,5,-19,-0.03
Cc1nc2sccn2c(=O)c1CCN1CCC(=C(c2ccccc2)c2ccc(F)cc2)CC1,-4,71*,0.67
C[C@H](CO)N1C[C@H](C)[C@H](CN(C)CC2CC2)Oc2ccc(NC(=O)C3CC3)cc2C1=O,6,-22,0.15
